Reference: PubChem BioAssay AID720688 (NMMLSC, 2013)
The source made the active and inactive calls.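 The calls were made as follows: active = half-effect concentration at most 10 µM, response change at least 30% across doses, and a curve fit passing quality checks; inactive = the rest.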

Molecular target: Cell division control protein 42 homolog (Homo sapiens) (UniProt P60953)
Experiment: Cdc42 wildtype GTP-binding inhibitors, late-stage follow-up, mechanism study for Ras-family GTPase inhibitor project, biochemical, protein source comparison, flow cytometry beads, Bodipy-FL-GTP (AID 720688)
Conditions: GST-Cdc42 beads; protein source 1, at 100 µM (top of the series)

Chain of Cell division control protein 42 homolog (Homo sapiens) (P60953 whole entry, looked up): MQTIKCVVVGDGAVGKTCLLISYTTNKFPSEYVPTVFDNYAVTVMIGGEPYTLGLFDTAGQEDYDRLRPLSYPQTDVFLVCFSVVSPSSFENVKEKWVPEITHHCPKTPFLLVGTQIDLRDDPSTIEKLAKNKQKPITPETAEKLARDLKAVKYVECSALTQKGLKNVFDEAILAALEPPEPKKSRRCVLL

Question: How did the outcome turn out when `CC1(C)Cc2c(sc(NC(=S)NC(=O)c3ccc(N=[N+]=[N-])cc3)c2C(=O)O)CO1` was run?
Answer: inactive

Question: With `CC1(C)Cc2c(sc(NC(=S)NC(=O)c3cccc(N=[N+]=[N-])c3)c2C(=O)O)CO1` as the compound, how does the outcome read?
Answer: inactive
